Source: PubChem BioAssay
Calb FLC = C. albicans growth inhibition with fluconazole, primary screen, CaCi-2 strain, Alamar Blue fluorescence | C. albicans CaCi-2 (fluconazole-resistant clinical isolate) + fluconazole, 48 h | growth inhibition, % (test concentration not listed) | 300,000 tested, 0.57% active | AID 1979, 2009;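 active = growth inhibition above about 58% in most replicates, limit read from the data, passing the limit was not always enough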;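 note: all wells also contain fluconazole at 8 µg/ml as a sub-toxic cotreatment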
MPTP block = mitochondrial permeability transition pore inhibitors, primary screen, biochemical, isolated mouse mitochondria, absorbance | Ca2+ swelling absorbance, 30 min | inhibition, % at 10 µM | 360,000 tested, 1.4% active | AID 602449, 2012;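 active = inhibition of 50% or more, scaled per plate between neutral and stimulator controls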
CSC inhib = cancer stem cell viability inhibitors, primary screen, luminescence. 300,000 tested, 1.1% active. inhibition, % at 7.5 µM. cancer stem cell-like cells viability. AID 2717, 2010; in the data active = inhibition above about 75%; tested in HMLE shEcad cells
SKKanGAS inh = S. pyogenes SKKanGAS growth inhibitors in kanamycin, primary screen, streptokinase expression inhibitor project, SKKanGAS strain, BacTiter-Glo luminescence | 6 h | inhibition, % at 7.5 µM | AID 1662, 2009 | 300,000 tested, 1.3% active;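 active = mean replicate score, as percent of positive control median, at least 50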;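 note: strain carries kanamycin resistance gene driven by streptokinase promoter and grows in 40 µg/ml kanamycin; loss of luminescence reflects streptokinase promoter inhibition or plain growth inhibition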
Mdm2 MdmX PPI = inhibitors of human Mdm2-MdmX association, primary screen, cell-based, luminescence, split luciferase, SaOS-2, uHTS; Protein Mdm4 (Homo sapiens) + E3 ubiquitin-protein ligase Mdm2 (Homo sapiens), …; SaOS-2 split-luciferase Mdm2/MdmX complementation; inhibition, % at 8 µM; 330,000 tested, 3% active;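 active = inhibition of at least 50% at 8 µM in the primary screen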
Target sequence (O15151 whole entry, looked up): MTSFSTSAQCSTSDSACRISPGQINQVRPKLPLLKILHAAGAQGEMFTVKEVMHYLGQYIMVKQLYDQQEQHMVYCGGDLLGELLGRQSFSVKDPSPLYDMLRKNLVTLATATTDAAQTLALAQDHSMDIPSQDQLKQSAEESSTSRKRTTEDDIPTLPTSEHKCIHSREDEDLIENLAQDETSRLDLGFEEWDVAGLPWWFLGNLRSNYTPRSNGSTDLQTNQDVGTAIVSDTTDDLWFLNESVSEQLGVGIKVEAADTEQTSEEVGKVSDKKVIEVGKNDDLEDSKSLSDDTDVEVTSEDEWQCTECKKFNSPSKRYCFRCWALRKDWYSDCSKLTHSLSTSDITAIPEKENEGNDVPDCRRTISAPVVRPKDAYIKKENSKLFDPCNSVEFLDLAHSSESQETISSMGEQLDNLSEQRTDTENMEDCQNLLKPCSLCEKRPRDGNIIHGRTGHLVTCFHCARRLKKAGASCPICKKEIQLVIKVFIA
Target sequence (Q00987 whole entry, looked up): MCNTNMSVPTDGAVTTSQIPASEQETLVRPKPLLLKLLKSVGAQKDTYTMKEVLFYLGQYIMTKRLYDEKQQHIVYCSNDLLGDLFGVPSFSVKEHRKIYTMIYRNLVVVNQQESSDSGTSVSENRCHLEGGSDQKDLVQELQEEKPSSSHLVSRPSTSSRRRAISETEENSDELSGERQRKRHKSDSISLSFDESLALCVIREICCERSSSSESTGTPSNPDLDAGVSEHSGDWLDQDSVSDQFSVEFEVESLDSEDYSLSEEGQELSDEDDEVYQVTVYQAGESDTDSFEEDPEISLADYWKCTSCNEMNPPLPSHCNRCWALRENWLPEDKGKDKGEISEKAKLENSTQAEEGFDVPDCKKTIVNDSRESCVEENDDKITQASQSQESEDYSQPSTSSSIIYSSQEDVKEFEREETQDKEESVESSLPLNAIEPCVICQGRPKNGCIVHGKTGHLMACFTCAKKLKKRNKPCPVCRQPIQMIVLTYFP
Beta apoptosis = inhibitors of cytokine-induced beta cell apoptosis, primary screen, luminescence. INS-1E cytokine-induced death, ATP luminescence, 48 h; percent of positive-control rescue, neutral wells zero. protection from apoptosis, % (concentration not given with the values). 300,000 tested, 0.8% active;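 active = Every replicate reaches about 75%, or at least half do and their mean reaches it too, limit read from the data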;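 note: higher means more ATP so stronger rescue from cytokine killing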
Each line names hits and unclear results; the compound was inactive in the other large screens. Only some compounds are listed: those with a hit (about 5.4% of all), similar ones and a draw of the others.

COc1ccc(Nc2nc(-c3ccccc3)nc3ccccc23)cc1	none (no result: Beta apoptosis)
CCCCc1nc(N2CCN(C(=O)c3ccco3)CC2)c(C#N)c2c1CCCC2	CSC inhib 119, SKKanGAS inh 97
CC(C)(C)OC(=O)C[C@@H]1C/C=C\C[C@H](CC(=O)N[C@H](CO)Cc2ccccc2)C(=O)N[C@H](C(C)(C)C)COC1=O	none (no result: Calb FLC, CSC inhib, SKKanGAS inh, Beta apoptosis)
Nc1c(Cl)ncnc1N/N=C/c1ccc2ccccc2n1	CSC inhib 102, Beta apoptosis 113 (no result: Calb FLC, SKKanGAS inh, Mdm2 MdmX PPI)
Cc1c2cnn(CC(=O)NCCN3CCOCC3)c(=O)c2c(C)n1Cc1ccc(F)cc1	none (no result: CSC inhib)
